The target of assay [1] is CDK3/Cyclin E (Homo sapiens) (UniProt P24864+Q00526). The note with it: at 1 µM.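 Also: each figure is a mean percent inhibition of the CDK3/cyclin E complex.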
The target of assay [2] is Cyclin-dependent kinase 4 (Homo sapiens) (UniProt P11802). As to conditions: at 0.1 µM.
The target is the same in assay [3]. As to conditions: at 1 µM.
For assay [4], the target named is Cyclin-dependent kinase 5 (Homo sapiens) (UniProt Q00535). The note with it: at 0.1 µM.
Assay [5] has the same target. The note with it: at 1 µM.
Assay [6] has as its target Cyclin-dependent kinase 6 (Homo sapiens) (UniProt Q00534). As to conditions: at 0.1 µM.
For assay [7] the target is unchanged. As to conditions: at 1 µM.
For assay [8], the target named is Dual specificity protein kinase CLK2 (Homo sapiens) (UniProt P49760). As to conditions: at 0.1 µM.
The target is the same in assay [9]. The note with it: at 1 µM.
Assay [10] addresses Dual specificity protein kinase CLK3 (Homo sapiens) (UniProt P49761). As to conditions: at 0.1 µM.

These results are taken from ChEMBL document CHEMBL1961873, “Compounds: GSK PKIS; Assays: Nanosyn kinase panel” (2012).

Dual specificity protein kinase CLK2 (Homo sapiens), sequence (P49760 whole entry, looked up): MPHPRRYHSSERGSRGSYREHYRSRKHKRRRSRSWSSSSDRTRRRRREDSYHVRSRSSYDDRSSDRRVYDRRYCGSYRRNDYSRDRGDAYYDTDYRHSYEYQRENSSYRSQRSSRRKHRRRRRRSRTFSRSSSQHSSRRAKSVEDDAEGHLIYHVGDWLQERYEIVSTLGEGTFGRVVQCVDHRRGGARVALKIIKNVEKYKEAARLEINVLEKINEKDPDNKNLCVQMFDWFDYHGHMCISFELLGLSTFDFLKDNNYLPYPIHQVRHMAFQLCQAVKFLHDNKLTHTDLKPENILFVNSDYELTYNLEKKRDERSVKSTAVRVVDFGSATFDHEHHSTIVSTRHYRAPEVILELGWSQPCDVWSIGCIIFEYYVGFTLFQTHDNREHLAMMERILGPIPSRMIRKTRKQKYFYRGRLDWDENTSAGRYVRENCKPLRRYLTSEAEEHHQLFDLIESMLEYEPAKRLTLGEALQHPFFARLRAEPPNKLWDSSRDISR
Dual specificity protein kinase CLK3 (Homo sapiens), sequence (P49761 whole entry, looked up): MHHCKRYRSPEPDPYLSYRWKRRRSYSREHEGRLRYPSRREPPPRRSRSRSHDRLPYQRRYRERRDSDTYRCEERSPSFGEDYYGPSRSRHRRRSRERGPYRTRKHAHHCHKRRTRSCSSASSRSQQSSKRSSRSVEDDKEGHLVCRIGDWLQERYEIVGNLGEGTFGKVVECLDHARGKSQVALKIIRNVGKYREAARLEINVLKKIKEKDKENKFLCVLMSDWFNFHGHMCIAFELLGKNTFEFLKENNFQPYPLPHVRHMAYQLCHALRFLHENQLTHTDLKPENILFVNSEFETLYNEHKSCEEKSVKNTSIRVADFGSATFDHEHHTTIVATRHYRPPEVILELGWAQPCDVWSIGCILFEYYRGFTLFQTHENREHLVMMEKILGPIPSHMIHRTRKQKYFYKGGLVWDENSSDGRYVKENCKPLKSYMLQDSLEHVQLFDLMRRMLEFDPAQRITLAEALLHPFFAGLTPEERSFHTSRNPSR
CDK3/Cyclin E (Homo sapiens), sequence (P24864 whole entry, looked up): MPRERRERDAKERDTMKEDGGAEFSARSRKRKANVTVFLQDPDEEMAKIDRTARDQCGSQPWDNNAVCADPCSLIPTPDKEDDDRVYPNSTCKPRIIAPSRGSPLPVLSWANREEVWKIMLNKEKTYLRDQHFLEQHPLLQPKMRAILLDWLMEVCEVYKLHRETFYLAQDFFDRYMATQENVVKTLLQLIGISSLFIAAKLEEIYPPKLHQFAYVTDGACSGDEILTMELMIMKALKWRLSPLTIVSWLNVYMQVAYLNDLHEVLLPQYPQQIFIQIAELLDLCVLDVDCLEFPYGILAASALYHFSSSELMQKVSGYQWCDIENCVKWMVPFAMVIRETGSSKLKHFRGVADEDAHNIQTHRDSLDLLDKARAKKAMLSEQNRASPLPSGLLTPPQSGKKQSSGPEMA
CDK3/Cyclin E (Homo sapiens), sequence (Q00526 whole entry, looked up): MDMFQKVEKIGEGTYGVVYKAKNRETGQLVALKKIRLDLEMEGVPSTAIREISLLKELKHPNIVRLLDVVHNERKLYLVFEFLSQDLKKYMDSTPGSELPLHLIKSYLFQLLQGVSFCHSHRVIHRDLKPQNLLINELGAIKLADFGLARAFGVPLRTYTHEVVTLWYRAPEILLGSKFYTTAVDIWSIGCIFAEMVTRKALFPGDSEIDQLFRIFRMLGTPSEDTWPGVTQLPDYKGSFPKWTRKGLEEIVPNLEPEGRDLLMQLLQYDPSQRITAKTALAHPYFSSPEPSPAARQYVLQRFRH
Cyclin-dependent kinase 6 (Homo sapiens), sequence (Q00534 whole entry): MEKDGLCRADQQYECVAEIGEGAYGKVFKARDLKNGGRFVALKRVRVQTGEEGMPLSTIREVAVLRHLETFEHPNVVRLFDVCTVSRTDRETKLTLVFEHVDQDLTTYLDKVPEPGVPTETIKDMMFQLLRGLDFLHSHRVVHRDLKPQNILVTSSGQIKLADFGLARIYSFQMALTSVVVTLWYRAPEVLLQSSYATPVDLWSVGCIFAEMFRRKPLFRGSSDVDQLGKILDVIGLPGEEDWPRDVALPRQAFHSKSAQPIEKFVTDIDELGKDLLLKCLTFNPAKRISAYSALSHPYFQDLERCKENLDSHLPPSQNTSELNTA
Cyclin-dependent kinase 4 (Homo sapiens), sequence (P11802 whole entry): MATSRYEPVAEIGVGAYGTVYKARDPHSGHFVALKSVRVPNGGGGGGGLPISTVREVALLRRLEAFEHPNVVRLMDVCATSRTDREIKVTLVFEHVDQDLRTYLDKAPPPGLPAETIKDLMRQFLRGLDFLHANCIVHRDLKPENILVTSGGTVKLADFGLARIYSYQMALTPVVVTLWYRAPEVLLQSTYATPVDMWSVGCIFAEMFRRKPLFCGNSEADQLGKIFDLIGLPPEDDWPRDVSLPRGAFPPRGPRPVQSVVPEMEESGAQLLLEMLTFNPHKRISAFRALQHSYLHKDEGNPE
Cyclin-dependent kinase 5 (Homo sapiens), sequence (Q00535 whole entry, looked up): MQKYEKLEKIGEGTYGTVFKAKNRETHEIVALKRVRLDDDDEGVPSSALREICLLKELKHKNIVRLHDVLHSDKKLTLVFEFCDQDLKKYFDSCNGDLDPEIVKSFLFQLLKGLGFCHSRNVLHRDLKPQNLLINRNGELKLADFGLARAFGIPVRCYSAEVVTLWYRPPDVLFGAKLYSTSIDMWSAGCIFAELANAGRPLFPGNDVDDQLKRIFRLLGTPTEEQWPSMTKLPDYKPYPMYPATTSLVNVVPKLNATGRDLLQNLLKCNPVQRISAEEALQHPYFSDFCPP

As to `CC1=C(C(=O)Nc2ccc3[nH]ncc3c2)C(c2ccc(Cl)c(Cl)c2)CC(=O)N1` (configuration not stated), the inhibition (as a rule, the change of the read-out against control, counted positive when it falls) in [1] was 0.2%; in assay [2], 0.92%; in assay [3], -0.63%; in [4] it was -0.73%; in assay [5], -0.62%; in assay [6] it was 2.47%. Besides, the inhibition turned out to be 0.05% in assay [7], 0.09% in [8], 4.18% in assay [9] and 0.34% in assay [10].

In the case of `Fc1cccc(COc2ccc(Nc3ncnc4sc(-c5cccs5)cc34)cc2Cl)c1`, the inhibition in assay [1] was 0.05%; in assay [2] it was 0.35%; in assay [3] it was 2.13%; in assay [4], 0.55%; in assay [5] it was 1.81%; in assay [6] it was -0.81%. Moreover, the inhibition in assay [7] was determined as 0.5%; in [8], 1.58%; in assay [9], 1.69%; in assay [10], 0.66%.

In the case of `CCn1c(-c2nonc2N)nc2ccncc21`, the inhibition in assay [1] is -0.78%; in assay [2], 1.15%; in [3] it was 3.35%; in assay [4], 0.45%; in assay [5] it was 1.71%; in [7], -1.56%. Moreover, the inhibition in assay [8] is 3.93%; in [9] it was 3.92%; in [10], -0.93%.

`COc1ccc(-c2coc3ncnc(N)c23)cc1`: the inhibition in assay [1] was found to be 0.08%; in [2], 4.16%; in [3], 5.78%; in assay [4] it was 2.66%; in assay [5], 3.84%; in assay [7] it was 3.88%. Further, the results for the inhibition in [8], in [9] and in assay [10] were 3.15%, 3.42% and 1.07%, respectively.

Turning to `COc1cc(C)c(NC(=O)CN(C)C)cc1Nc1nc(Nc2cccc(F)c2C(N)=O)c2cc[nH]c2n1`, the inhibition in assay [1] is 0.15%; in assay [2], 0.8%; in assay [3] it was 1.16%; in assay [4], -0.59%; in assay [5], -1.89%; in assay [6] it was -0.3%. For the same compound, the inhibition in assay [7] worked out at 3.87%; in assay [8] it was 45.4%; in assay [9], 88.8%; in assay [10] it was 1.76%.

For the compound `O=C1NC(=O)C(N2CCc3ccccc32)=C1c1ccc(Cl)cc1`, the inhibition in assay [1] was 0.23%; in [2], 3.68%; in assay [3], 5.74%; in assay [4], 2.06%; in [5] it was 2.74%; in assay [6], -3.76%. Further, the inhibition in [7] is 5.39%; in assay [8], -0.03%; in [9], 0.46%; in assay [10] it was 2.68%.

Regarding `COc1cc2ncn(-c3cc(OCc4ccccc4C(F)(F)F)c(C(N)=O)s3)c2cc1OC`, the inhibition in assay [1] is -0.14%; in [2], -1.16%; in [3] it was 1.16%; in assay [4], -3.58%; in assay [5], -1.09%; in assay [6], -3.21%. Moreover, the inhibition is -1.7% in [7], 1.94% in assay [8], 6.82% in assay [9] and -2.62% in assay [10].

Take `COc1cccc(-n2ncc3c(N/N=C/c4cccc(F)c4)ncnc32)c1`: the inhibition in [1] is 5.59%; in assay [2], 0.03%; in assay [3] it was 22.1%; in [4] it was 3.4%; in assay [5], 34.2%; in [6], -5.64%. The inhibition was 17.1% in assay [7], 2.25% in assay [8], 1.15% in [9] and -2.19% in assay [10].

Regarding `COc1cc2ncn(-c3cc(O[C@H](C)c4ccccc4Cl)c(C(N)=O)s3)c2cc1OC`, the inhibition in assay [1] is 5.51%; in assay [2] it was 2.41%; in [3] it was 3.26%; in assay [4], 0.86%; in assay [5] it was 1.47%; in [6], -0.21%. The inhibition in assay [7] was -0.74%; in assay [8] it was 3.38%; in assay [9], 5.22%; in assay [10] it was 2.12%.

In the case of `CS(=O)(=O)Nc1ccc(N/C=C2\C(=O)Nc3ccccc32)cc1`, the inhibition was determined as 17.4% in [1]; 1.6% in assay [2]; 15% in assay [3]; 6.34% in assay [4]; 39.8% in assay [5]; 12.9% in assay [6]. Further, the inhibition is 59.4% in [7], -0.68% in assay [8], 3.62% in [9] and 0.94% in assay [10].

Take `Cn1cc(C=C2C(=O)Nc3cccnc32)c2ccccc21`: the inhibition in assay [1] came out at 3.36%; in assay [2] it was 4.89%; in assay [3], 11%; in [4] it was 5.57%; in assay [5] it was 7.28%; in assay [6], 1.04%. In addition, the inhibition in [7] amounted to 8.56%; in assay [8], 3.28%; in assay [9] it was 13.7%; in assay [10], 0.62%.

In the case of `COc1ccc(-c2nn3ncccc3c2-c2ccnc(Nc3ccc(Cl)c(C(F)(F)F)c3)n2)cc1`, the inhibition is -0.57% in assay [1]; 1.13% in [2]; 2.09% in assay [3]; 0.45% in assay [4]; 0.19% in assay [5]; 0.68% in [6]. Besides, the inhibition in assay [7] was 1.73%; in assay [8] it was 0.95%; in [9], 1.59%; in assay [10] it was 1.77%.

As to `CNC(=O)c1cncc(/C=C/c2c(Cl)cccc2Cl)c1`, the inhibition was -3.08% in assay [1]; 0.86% in [2]; 3.96% in [3]; -2.57% in [4]; -0.63% in assay [5]; -5.76% in [6]. The inhibition in [7] was -5.69%; in [8] it was 2.47%; in assay [9], 5.66%; in assay [10], -3.56%.

Take `Cc1cccc(-c2n[nH]cc2-c2ccc3ncccc3n2)n1`: the inhibition is -2.25% in assay [1]; -0.55% in [2]; 2.39% in assay [3]; -0.23% in assay [4]; 0.38% in assay [5]; -3.86% in [6]. Further, the inhibition was 0.55% in assay [7], -0.31% in [8], 3.44% in assay [9] and 0.37% in [10].

As for `CS(=O)(=O)CCNCc1ccc(-c2ccc3ncnc(Nc4ccc(OCc5ccccc5)c(Cl)c4)c3c2)o1`, the inhibition is -1.2% in [1]; -0.14% in assay [2]; 4.1% in [3]; 2.15% in assay [4]; 3.8% in [5]; -5.27% in assay [6]. The inhibition in assay [7] was -2.22%; in assay [8] it was 2.2%; in assay [9], 1.75%; in assay [10], 0.36%.

On to `c1cnn2ncc(-c3ccnc(Nc4ccc5c(c4)OCCO5)n3)c2c1`, for which the inhibition in assay [1] is 85.6%; in assay [2] it was 51.9%; in assay [3] it was 85.7%; in assay [4] it was 57.4%; in assay [5], 90.4%; in assay [6], 46.5%. For the same compound, the inhibition in assay [7] was 85%; in assay [8], 90.1%; in [9], 97.6%; in assay [10], 12.6%.

`CS(=O)(=O)CCNCc1ccc(-c2ccc3ncnc(Nc4ccc(OCc5cccc(F)c5)c(C(F)(F)F)c4)c3c2)o1`: the inhibition in assay [1] was -2.95%; in [2] it was 2.52%; in assay [3], 2.44%; in assay [4], 0.38%; in assay [5], 0.07%; in assay [7], -2.6%. In addition, the inhibition in assay [8] turned out to be 0.58%; in assay [9], 0.13%; in assay [10], 1.49%.
